According to PubChem BioAssay AID1543 (National Center for Advancing Translational Sciences (NCATS), 2009):
Results filed as inconclusive are left out. Calls of active or inactive are those of the source. Calls follow the shape of the dose curve; as a rule, active = well fitted activation curve with a large enough effect; inconclusive = small, poorly fitted or top-dose-only effect, or effect the other way; inactive = flat fitted curve, though single readings scatter.

biological target: Pyruvate kinase PKLR (Homo sapiens) (UniProt P30613); assay: Secondary assay for Activators of Human Reticulocyte Pyruvate Kinase; conditions: purified hPK-R, LDH-coupled NADH fluorescence kinetic; series mostly up to 57.5 µM; activation: at the top concentration
Text: Confirmatory assay NIH Chemical Genomics Center [NCGC] Wael M. Rabeh, Lyudmila Nedyalkova and Hee-Wan Park [Structural Genomics Consortium, 100 College St. Toronto, Ontario, Canada] NCGC Assay Overview: Human pyruvate kinase reticulocyte (hPK-R) enzyme was supplied as a highly purified (>95% pure) preparation from Structural Genomics Consortium in Toronto (Ontario, Canada) and a secondary assay was used to evaluate compounds. This assay couples the formation of pyruvate from hPK-R using lactate dehydrogenase (LDH) and NADH. The depletion of NADH is followed in a fluorescent-based kinetic assay that follows the formation of pyruvate to lactate, as catalyzed LDH. Pyruvate kinase substrates, PEP and ADP, were present in the assay at 0.1 mM and 4 mM respectively. In this kinetic assay initial rates were determined by following the fluorescence of NADH depletion.
NCGC Assay Protocol Summary: Three uL of substrate mix (final concentration, 50 mM Tris-Cl pH 8.0, 200 mM KCl, 15 mM MgCl2, 0.1 mM PEP, 4.0 mM ADP, and 0.2 mM NADH) was dispensed into black-solid 1536 well plates. 23 nL of compounds were delivered by a pin tool and 1 uL of enzyme mix (final concentrations, 10 nM hPK-R and 1 uM of LDH) was added. Plates were immediately placed in ViewLux (Perkin Elmer) and NADH fluorescence was determined at 30 second exposure intervals for between 3 and 6 minutes. Data were normalized to the uninhibited and EC100 activation using known activators such as fructose-bis-phosphate.

Pyruvate kinase PKLR (Homo sapiens), sequence (P30613 whole entry, looked up): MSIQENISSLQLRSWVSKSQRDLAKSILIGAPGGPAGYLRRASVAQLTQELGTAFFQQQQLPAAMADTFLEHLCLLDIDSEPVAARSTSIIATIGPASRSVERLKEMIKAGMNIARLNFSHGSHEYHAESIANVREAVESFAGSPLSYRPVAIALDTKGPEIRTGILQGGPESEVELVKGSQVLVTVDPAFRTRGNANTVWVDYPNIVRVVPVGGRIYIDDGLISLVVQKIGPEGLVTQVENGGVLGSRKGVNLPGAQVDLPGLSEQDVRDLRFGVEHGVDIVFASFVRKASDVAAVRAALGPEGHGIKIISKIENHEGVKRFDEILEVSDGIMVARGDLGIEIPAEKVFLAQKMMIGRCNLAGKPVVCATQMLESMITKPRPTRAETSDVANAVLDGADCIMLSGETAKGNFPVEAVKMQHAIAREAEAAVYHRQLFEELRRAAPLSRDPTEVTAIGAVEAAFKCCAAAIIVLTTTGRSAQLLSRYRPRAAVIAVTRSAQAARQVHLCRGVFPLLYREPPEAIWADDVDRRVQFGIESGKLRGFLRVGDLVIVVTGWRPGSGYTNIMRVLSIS

activation, inactive:
C[C@H]1CN(S(=O)(=O)c2ccc3c(c2)OCCO3)CCN1S(=O)(=O)c1c(F)cccc1F 6.33%, O=S(=O)(c1ccc2c(c1)OCO2)N1CCN(S(=O)(=O)c2c(F)cccc2F)CC1 9.27%, CCCCCn1ncc2c3sc(C)cc3n(C)c2c1=O 1.51%, Cn1c2cc(C#N)sc2c2cnn(Cc3ccccc3F)c(=O)c21 11.7%, O=C(c1ccc2c(c1)OCCO2)N1CCN(S(=O)(=O)c2c(F)cccc2F)CC1 14.2%, Cc1cc2c(s1)c1cnn(Cc3c(F)c(F)cc(F)c3F)c(=O)c1n2C 17.4%, C[C@H]1CN(S(=O)(=O)c2c(F)cccc2F)CCN1S(=O)(=O)c1ccc2c(c1)OCCO2 11.4%, O=S(=O)(c1ccc2c(c1)OCCO2)N1CCN(S(=O)(=O)c2c(F)ccc(O)c2F)CC1 14.9%, C[C@@H]1CN(S(=O)(=O)c2ccc3c(c2)OCCO3)CCN1S(=O)(=O)c1c(F)cccc1F 20.4%, COc1ccc(S(=O)(=O)N2CCN(S(=O)(=O)c3ccc(OC)cc3)CC2)cc1 -1.17%, O=C(c1c(F)cccc1F)N1CCN(S(=O)(=O)c2ccc3c(c2)OCCO3)CC1 12%, O=S(=O)(c1ccc2c(c1)OCCO2)N1CCN(S(=O)(=O)c2c(F)cccc2F)CC1 -2.1%, O=S(=O)(c1cccc(F)c1)N1CCN(S(=O)(=O)c2ccc3c(c2)OCCO3)CC1 11%, O=S(=O)(c1ccc2ccccc2c1)N1CCN(S(=O)(=O)c2c(F)cccc2F)CC1 6.77%, O=S(=O)(c1ccc(Cl)cc1)N1CCN(S(=O)(=O)c2ccc3c(c2)OCCO3)CC1 8.08%

Potency, active:
CSc1cc2c(s1)c1cnn(Cc3ccccc3F)c(=O)c1n2C 708 nM, Cn1c2ccsc2c2cnn(Cc3ccccc3F)c(=O)c21 14100 nM, CCc1cc2c(s1)c1cnn(Cc3ccccc3F)c(=O)c1n2C 5620 nM, Cn1c2cc(S(C)=O)sc2c2cnn(Cc3ccccc3F)c(=O)c21 (stereo unspecified) 1120 nM, CC(=O)c1cc2c(s1)c1cnn(Cc3ccccc3F)c(=O)c1n2C 631 nM, COc1ccc(Cn2ncc3c4sc(C)cc4n(C)c3c2=O)cc1 631 nM, CC(C)c1cc2c(s1)c1cnn(Cc3ccccc3F)c(=O)c1n2C 4470 nM, Cn1c2cc(C=O)sc2c2cnn(Cc3ccccc3F)c(=O)c21 398 nM

Potency, inactive:
O=S(=O)(c1c(F)cccc1F)N1CCN(S(=O)(=O)c2c(F)cccc2F)CC1, O=S(=O)(c1ccc2c(c1)OCCO2)N1CCN(S(=O)(=O)c2ccc3c(c2)OCCO3)CC1, O=S(=O)(NC1CCC(NS(=O)(=O)c2c(F)cccc2F)CC1)c1ccc2c(c1)OCCO2 (stereo unspecified)
